An excerpt weighted towards active compounds, which were near 2.8% of everything screened.
Pol beta inh: blocks human DNA polymerase beta activity. actives 1.3% (n = 340,000). Potency, µM (top dose mostly 114 µM), hits mostly inhibitors. AID 485314. Pol beta primer extension/strand displacement, fluorescence kinetic. P06746
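Curves were derived by four-parameter Hill fits of normalized qHTS data. The kinetic fluorescent primer-extension read was taken at 0 and 10 min after 50 nM substrate, following a 15 min room-temperature preincubation of 10 nM enzyme with compounds.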
Pol kappa inh: DNA polymerase kappa (human) inhibition. Q9UBT6. purified Pol kappa, fluorescent DNA synthesis assay, 10 min. Potency, µM (highest dose often 107 µM), hits mostly inhibitors. actives 0.53% (n = 400,000). AID 588579
Target sequence (Q9UBT6 whole entry, looked up): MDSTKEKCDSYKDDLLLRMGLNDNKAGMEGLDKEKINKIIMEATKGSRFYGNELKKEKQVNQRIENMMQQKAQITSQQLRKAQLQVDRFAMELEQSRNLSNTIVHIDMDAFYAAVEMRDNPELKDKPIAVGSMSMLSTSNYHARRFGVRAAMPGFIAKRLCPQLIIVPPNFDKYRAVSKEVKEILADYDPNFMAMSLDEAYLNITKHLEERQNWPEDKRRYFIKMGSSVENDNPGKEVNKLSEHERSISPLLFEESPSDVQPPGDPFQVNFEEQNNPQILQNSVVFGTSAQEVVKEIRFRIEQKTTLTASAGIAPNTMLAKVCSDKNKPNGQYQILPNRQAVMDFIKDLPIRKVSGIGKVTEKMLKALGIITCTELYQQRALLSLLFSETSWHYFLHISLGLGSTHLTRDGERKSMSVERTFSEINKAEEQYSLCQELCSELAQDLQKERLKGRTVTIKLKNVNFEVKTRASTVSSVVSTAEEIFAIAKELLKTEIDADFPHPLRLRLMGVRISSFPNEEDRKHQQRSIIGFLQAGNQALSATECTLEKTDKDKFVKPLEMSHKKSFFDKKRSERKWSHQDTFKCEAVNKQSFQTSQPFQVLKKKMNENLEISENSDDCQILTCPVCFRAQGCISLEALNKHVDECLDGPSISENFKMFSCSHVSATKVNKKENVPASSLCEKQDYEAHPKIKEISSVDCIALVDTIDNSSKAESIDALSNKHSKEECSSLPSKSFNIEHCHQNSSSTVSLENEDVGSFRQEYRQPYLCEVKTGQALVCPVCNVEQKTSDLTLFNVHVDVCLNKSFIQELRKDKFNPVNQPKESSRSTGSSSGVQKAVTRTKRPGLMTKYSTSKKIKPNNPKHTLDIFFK
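10 nM Pol kappa was preincubated with compounds for 15 min at room temperature. Reaction started with 50 nM (final) substrate. Fluorescence read kinetically at 0 and 10 min.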
Pol eta inh: DNA polymerase eta (human) inhibition; actives 1.2% (n = 390,000); AID 588591; Q9Y253; Potency, µM (top dose mostly 114 µM), hits mostly inhibitors; recombinant Pol eta, fluorescent DNA replication assay
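Pol eta (10 nM) was preincubated with compounds for 15 min at room temperature, after which fluorescent replication substrate (50 nM final) was added to start the reaction. Fluorescence was read kinetically at 0 and 10 min.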
PI5P4Ka inh: blocks human PI5P4K alpha kinase activity. P48426. actives 1.2% (n = 330,000). max response, %. PI5P4Kalpha enzyme, ADP-Glo luminescence, 60 min; stronger effect = lower value; active means max response of -50% or lower; inconclusive means between -30% and -50%; inactive means -30% or higher; further: value at the top dose of about 77 µM
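Enzyme plus substrate dispensed, test compounds pinned in, then ATP (5 microM final) added. After 60 min at RT, ADP-Glo reagent 1 for 45 min and reagent 2 for 30 min preceded luminescence imaging.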
WRN helicase inh: WRN helicase (human) inhibition; Q14191; WRN helicase unwinding, fluorescent forked duplex, kinetic; Potency, µM (top dose mostly 114 µM), most hits filed as inhibitors; actives 0.46% (n = 360,000); further: nearly all actives have a fitted effect of over 55% in size
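Kinetic fluorescence helicase assay: unwinding of a quenched forked DNA duplex (100 nM final) with 2 mM ATP final raises red fluorescence (525/598 nm). Compounds sat 15 min at room temperature with 20 nM WRN beforehand.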
Pol iota inh: DNA polymerase iota (human) inhibition; Pol iota fluorescent replication assay, 10 min; Potency, µM (series often up to 115 µM), hits mostly inhibitors; actives 1% (n = 390,000)
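Pol iota at 10 nM preincubated 15 min with compounds at room temperature; reaction started with fluorescent substrate, 50 nM final. Fluorescence read kinetically at 0 and 10 min; buffer-only wells as negative control.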
Each line names hits and unclear results; the compound was inactive in the other large screens. Unless noted, the call rests on the fitted dose curve; in most records, active means well fitted curve in the direction sought with a large enough effect; inconclusive means small, poorly fitted or top-dose-only effect, or another doubt; inactive means no such curve, though single readings can be large; an effect the other way counts as inactive or inconclusive.

O=C1NC(=O)c2c1c(-c1ccccc1)cc1[nH]c3ccc(O)cc3c21	none (no result: Pol beta inh, Pol eta inh, PI5P4Ka inh, WRN helicase inh, Pol iota inh)
CCCn1c(=O)c2ccccc2n2c(SCCNCCO)nnc12	Pol beta inh 0.16µM
CCCOc1ccc(C(=O)NCC2OCCc3ccccc32)cc1 (stereo unspecified)	none (no result: PI5P4Ka inh, WRN helicase inh)
COc1ccc(/C=C2\SC(=S)N(CCC(=O)N3CCCCC3CCO)C2=O)cc1 (stereo unspecified)	Pol beta inh inconclusive, Pol kappa inh inconclusive, Pol eta inh inconclusive, Pol iota inh 28µM
Cc1ccc(O)c(C2=Nc3ccccc3N=C(c3cccc(F)c3)C2)c1	Pol iota inh 89µM (no result: Pol eta inh, PI5P4Ka inh, WRN helicase inh)
Cc1cc(N2C(=O)C(O)=C(C(=O)c3cc4ccccc4o3)C2c2ccc(Br)cc2)no1 (stereo unspecified)	PI5P4Ka inh -66.6
O=C1/C(=C/c2ccccc2Cl)SC(=S)N1CCCC(=O)N(CCO)c1ccccc1	none
O=C(CCC(=O)Nc1ccccc1)N/N=C/c1ccncc1	Pol beta inh 20µM
NC(=O)c1ccsc1NC(=O)CSc1nnc2ccccn12	Pol beta inh 25µM, Pol eta inh inconclusive, PI5P4Ka inh inconclusive, Pol iota inh inconclusive
CCN(CC)c1ccc2c(c1)C(=O)N(C)C2=O	none
CN1CCc2cc3c(c4c2[C@H]1[C@H](O)c1ccccc1-4)OCO3	Pol beta inh 44.7µM, Pol kappa inh inconclusive, Pol iota inh inconclusive
COc1ccccc1C(=O)N/N=C/c1cnc2ccccc2n1	none
COc1ccccc1N1CCN(C(=O)N2CCOCC2)CC1	Pol iota inh 89µM
CCOC(=O)/C(C#N)=C/C=C1\C=Cc2ccccc2N1CC	none
COc1ccc(/C=C/C(=O)Nc2ccc3nc4c(c(Nc5ccccc5OC)c3c2)CCCC4)cc1	Pol iota inh inconclusive (no result: PI5P4Ka inh, WRN helicase inh)
COc1ccc(CN2C[C@H](O)COC[C@@H]3O[C@H](CC(=O)NCc4ccncn4)CC[C@H]32)cc1	none (no result: Pol beta inh, Pol kappa inh, Pol eta inh, Pol iota inh)
Cc1ccc(C)c(N2CCN(C(c3ccccc3)c3nnc(-c4ccccc4F)o3)CC2)c1 (stereo unspecified)	none (no result: PI5P4Ka inh, WRN helicase inh)
O=C1NC(=O)/C(=C/c2cccc3ccccc23)S1	Pol iota inh inconclusive
N#CCCn1nc2c(c1N)CCC2	none (no result: Pol beta inh)
Cc1nc(C)c(-c2csc(Nc3ccc(C(=O)O)c(O)c3)n2)s1	Pol eta inh inconclusive, PI5P4Ka inh -72
O=C(COc1cccnc1[N+](=O)[O-])c1ccc(Cl)s1	Pol beta inh 31.6µM, Pol kappa inh 79.4µM, Pol eta inh 44.7µM, PI5P4Ka inh -85.9, WRN helicase inh inconclusive, Pol iota inh 11.2µM
COC(=O)c1cc(C(=O)c2cc(F)ccc2O)cn2c(=O)c3c(C)c(C)sc3nc12	Pol beta inh 31.6µM, Pol iota inh inconclusive
O=[N+]([O-])c1cc(Cl)ccc1Nc1nc(Nc2ccc(Cl)cc2[N+](=O)[O-])nc(N2CCOCC2)n1	none (no result: Pol beta inh, Pol eta inh, PI5P4Ka inh, WRN helicase inh)
COc1cccc2c(N/N=C/c3ccc(O)c(O)c3)cc(C)nc12	Pol beta inh 20µM, Pol iota inh inconclusive
c1ccc(-c2cc3c(-n4cccc4)ncnc3o2)cc1	Pol kappa inh inconclusive, Pol eta inh inconclusive, WRN helicase inh inconclusive, Pol iota inh 79µM
Cn1cc(S(=O)(=O)c2ccc(Cl)cc2)c(=O)c2cc(F)c(N3CCCCCC3)cc21	none (no result: PI5P4Ka inh, WRN helicase inh)
NC(CCCCCP(=O)(c1ccccc1)c1ccccc1)C(=O)O (stereo unspecified)	Pol beta inh 17.8µM, Pol iota inh 79.4µM
COc1ccccc1/C=C/C(=O)NNC(=O)c1cc(C)oc1C	none (no result: Pol beta inh)
COCCCNC(=O)C1CC(=O)N(CCc2ccc(OC)c(OC)c2)C1 (stereo unspecified)	Pol eta inh 32µM
O=C(O)Cc1ccc(C(=O)c2ccccc2)s1	none (no result: WRN helicase inh)
CCOC(=O)[C@]12CCC=C1N(Cc1ccco1)C(=O)[C@H](CC(=O)NCCCOC)C2	none (no result: Pol beta inh, Pol kappa inh, Pol eta inh, Pol iota inh)
O=C(Nc1nccs1)c1ccc2ccccc2c1	none

Assay outcomes: PubChem BioAssay, National Center for Advancing Translational Sciences (NCATS)
